The target of test [1] is Calcium/calmodulin-dependent protein kinase type II subunit alpha (Homo sapiens) (UniProt Q9UQM7). The following applies: at 1 µM.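 Note: reported value is a mean percent inhibition of CAMK2A.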
Test [2] has as its target Calcium/calmodulin-dependent protein kinase type II subunit delta (Homo sapiens) (UniProt Q13557). The following applies: at 0.1 µM.
Test [3] has the same target. The following applies: at 1 µM.
Test [4] has as its target T1, Calcium/calmodulin-dependent protein kinase type IV (Homo sapiens) (UniProt Q16566).
T1 sequence (whole entry): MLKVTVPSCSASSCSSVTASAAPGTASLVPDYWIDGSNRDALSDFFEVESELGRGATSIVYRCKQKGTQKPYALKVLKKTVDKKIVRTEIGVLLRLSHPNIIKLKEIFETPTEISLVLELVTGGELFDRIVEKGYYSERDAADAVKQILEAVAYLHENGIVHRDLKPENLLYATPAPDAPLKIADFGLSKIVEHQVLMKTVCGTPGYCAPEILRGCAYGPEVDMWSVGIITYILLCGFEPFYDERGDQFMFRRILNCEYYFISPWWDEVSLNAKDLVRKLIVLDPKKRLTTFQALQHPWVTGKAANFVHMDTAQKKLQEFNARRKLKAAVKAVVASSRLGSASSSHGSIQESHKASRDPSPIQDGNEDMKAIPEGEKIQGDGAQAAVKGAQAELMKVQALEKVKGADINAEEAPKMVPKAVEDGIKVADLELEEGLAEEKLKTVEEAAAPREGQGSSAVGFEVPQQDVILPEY
As to conditions: at 0.1 µM.

Test [5] deals with T1, Calcium/calmodulin-dependent protein kinase type IV (Homo sapiens). The following applies: at 1 µM.
Test [6] addresses T2, Serine/threonine-protein kinase Chk1 (Homo sapiens) (UniProt O14757).
T2 sequence (whole entry): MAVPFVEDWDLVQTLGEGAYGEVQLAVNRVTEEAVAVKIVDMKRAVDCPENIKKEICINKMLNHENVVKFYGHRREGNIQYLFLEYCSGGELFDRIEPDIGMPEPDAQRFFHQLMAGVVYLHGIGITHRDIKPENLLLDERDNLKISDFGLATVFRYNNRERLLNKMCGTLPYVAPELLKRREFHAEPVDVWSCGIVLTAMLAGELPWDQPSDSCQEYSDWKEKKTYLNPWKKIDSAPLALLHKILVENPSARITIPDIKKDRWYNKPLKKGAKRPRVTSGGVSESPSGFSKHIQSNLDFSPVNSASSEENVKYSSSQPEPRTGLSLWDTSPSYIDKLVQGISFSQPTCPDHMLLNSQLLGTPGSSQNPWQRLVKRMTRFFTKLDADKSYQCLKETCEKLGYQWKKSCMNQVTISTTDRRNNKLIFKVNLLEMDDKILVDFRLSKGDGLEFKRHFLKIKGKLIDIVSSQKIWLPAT
The following applies: at 0.1 µM.

The target of test [7] is T2, Serine/threonine-protein kinase Chk1 (Homo sapiens). The following applies: at 1 µM.
Test [8] addresses Serine/threonine-protein kinase Chk2 (Homo sapiens) (UniProt O96017). The following applies: at 0.1 µM.
For test [9] the target is unchanged. As to conditions: at 1 µM.
Test [10] has as its target Death-associated protein kinase 1 (Homo sapiens) (UniProt P53355). As to conditions: at 0.1 µM.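 Note: reported figure is the mean inhibition of DAPK1.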

The structures appear in SMILES notation.

Chain of Calcium/calmodulin-dependent protein kinase type II subunit alpha (Homo sapiens) (Q9UQM7 whole entry): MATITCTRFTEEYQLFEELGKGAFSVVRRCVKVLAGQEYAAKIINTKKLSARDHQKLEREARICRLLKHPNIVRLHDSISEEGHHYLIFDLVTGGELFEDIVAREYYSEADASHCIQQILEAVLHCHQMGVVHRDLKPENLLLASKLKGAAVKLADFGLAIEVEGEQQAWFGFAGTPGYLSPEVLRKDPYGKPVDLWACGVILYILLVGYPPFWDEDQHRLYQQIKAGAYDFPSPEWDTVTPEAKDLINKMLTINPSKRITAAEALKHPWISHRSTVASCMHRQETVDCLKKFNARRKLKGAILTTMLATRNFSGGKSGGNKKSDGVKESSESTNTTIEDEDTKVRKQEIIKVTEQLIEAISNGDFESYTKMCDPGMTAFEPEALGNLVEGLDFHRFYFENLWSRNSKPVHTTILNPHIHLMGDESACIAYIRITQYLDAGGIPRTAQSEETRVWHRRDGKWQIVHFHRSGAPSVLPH
Chain of Calcium/calmodulin-dependent protein kinase type II subunit delta (Homo sapiens) (Q13557 whole entry): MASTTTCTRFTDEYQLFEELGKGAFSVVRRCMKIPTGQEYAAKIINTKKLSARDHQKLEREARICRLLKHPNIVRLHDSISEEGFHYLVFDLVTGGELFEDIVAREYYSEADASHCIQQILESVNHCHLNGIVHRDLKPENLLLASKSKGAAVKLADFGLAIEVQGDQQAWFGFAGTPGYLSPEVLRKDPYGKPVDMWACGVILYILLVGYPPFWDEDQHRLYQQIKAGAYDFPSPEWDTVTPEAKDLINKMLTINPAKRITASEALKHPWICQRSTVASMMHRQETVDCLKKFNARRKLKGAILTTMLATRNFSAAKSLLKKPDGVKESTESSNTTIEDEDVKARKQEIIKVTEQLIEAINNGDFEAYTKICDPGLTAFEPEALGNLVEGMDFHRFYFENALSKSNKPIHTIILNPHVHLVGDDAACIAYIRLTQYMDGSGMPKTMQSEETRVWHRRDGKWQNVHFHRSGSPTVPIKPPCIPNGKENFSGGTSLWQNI
Chain of Serine/threonine-protein kinase Chk2 (Homo sapiens) (O96017 whole entry): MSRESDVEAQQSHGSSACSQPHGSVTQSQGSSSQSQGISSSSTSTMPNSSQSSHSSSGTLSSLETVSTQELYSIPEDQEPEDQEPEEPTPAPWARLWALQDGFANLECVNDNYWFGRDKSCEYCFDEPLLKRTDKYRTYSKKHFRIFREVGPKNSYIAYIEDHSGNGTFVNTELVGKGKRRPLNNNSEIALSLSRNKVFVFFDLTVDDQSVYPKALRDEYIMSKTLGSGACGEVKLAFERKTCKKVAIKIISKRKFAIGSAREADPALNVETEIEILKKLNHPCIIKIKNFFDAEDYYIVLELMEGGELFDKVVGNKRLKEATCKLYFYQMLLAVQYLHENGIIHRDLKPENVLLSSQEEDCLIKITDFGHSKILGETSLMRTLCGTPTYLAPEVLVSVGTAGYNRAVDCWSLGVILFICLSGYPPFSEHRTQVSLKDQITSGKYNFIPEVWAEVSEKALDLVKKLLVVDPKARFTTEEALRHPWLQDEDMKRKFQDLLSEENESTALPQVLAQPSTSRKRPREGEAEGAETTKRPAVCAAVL
Chain of Death-associated protein kinase 1 (Homo sapiens) (P53355 whole entry, looked up): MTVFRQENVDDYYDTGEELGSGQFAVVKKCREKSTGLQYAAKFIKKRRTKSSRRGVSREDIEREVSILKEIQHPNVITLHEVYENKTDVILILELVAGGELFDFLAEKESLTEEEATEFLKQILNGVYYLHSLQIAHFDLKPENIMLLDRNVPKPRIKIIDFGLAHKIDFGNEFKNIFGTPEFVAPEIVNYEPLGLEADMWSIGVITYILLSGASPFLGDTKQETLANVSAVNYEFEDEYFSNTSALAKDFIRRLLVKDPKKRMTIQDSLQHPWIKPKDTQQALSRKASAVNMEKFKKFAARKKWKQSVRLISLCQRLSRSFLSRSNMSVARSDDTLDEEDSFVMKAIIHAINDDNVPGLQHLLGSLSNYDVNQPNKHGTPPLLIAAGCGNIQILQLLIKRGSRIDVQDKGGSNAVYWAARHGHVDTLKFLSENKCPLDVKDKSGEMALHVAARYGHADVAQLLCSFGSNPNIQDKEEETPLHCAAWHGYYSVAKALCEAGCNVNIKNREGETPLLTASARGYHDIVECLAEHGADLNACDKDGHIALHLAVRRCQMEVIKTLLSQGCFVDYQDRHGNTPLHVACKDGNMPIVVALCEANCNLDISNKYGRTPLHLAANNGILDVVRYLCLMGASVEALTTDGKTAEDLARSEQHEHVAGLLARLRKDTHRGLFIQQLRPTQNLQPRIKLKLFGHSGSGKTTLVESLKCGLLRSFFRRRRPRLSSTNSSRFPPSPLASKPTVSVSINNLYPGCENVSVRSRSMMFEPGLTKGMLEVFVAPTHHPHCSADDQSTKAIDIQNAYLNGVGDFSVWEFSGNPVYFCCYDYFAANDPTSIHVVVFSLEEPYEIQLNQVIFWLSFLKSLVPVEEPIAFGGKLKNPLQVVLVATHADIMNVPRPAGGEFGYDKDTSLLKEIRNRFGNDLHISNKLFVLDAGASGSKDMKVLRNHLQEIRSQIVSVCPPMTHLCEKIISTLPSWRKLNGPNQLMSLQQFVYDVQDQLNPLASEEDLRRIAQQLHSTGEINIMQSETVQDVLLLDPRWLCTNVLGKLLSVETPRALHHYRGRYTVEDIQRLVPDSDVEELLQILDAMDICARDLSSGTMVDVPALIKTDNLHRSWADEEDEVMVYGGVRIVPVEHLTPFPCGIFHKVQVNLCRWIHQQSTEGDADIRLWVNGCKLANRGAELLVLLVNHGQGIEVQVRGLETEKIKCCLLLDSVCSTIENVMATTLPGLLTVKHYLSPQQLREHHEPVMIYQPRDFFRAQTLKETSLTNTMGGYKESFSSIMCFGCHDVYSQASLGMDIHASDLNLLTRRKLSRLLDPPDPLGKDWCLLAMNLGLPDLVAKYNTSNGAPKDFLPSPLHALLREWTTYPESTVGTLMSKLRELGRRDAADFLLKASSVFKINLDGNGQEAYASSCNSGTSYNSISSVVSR

As a reminder, the inhibition is the drop in the measured response relative to a control, in per cent. As for `CS(=O)(=O)CCNCc1ccc(-c2ccc3ncnc(Nc4ccc(OCc5cccc(C(F)(F)F)c5)cc4)c3c2)o1`, the inhibition was 2.36% in test [1]; 3.02% in [2]; 7.55% in [3]; -2.56% in test [4]; -0.39% in test [5]; 5.09% in test [6]. In addition, the inhibition in [7] amounted to 7.64%; in test [8] it was 4.17%; in test [9], 5.4%; in test [10], 6.71%.
As for `CS(=O)(=O)Nc1ccc(-c2cc(-c3ccccc3)cc(C(N)=O)c2N)cc1`, the inhibition is -1.32% in test [1]; 0.44% in test [2]; 1.39% in test [3]; -3.34% in test [4]; -0.72% in test [5]; 3.76% in test [6]. The inhibition was found to be 0.63% in [7], 1.07% in test [8], 1.94% in [9] and 2.28% in test [10].
On to `COc1ccc(-c2nn3ncccc3c2-c2ccnc(Nc3ccc(F)c(F)c3)n2)cc1`, for which the inhibition in test [1] is 4.43%; in test [2], 3.14%; in test [3], 7.4%; in [4] it was -3.18%; in test [5] it was -4.79%; in [6], 3.76%. Moreover, the inhibition in test [7] was 8.64%; in [8], 6.74%; in test [9] it was 7.89%; in test [10] it was 4.63%.
`COc1cc(N2CCN(C(C)C)CC2)ccc1Nc1nc(Nc2cccc3ncccc23)c2cc[nH]c2n1`: the inhibition in [1] is 1.11%; in test [2], -0.04%; in test [3], 9.94%; in [4], 1.22%; in test [5], 4.44%; in test [6], 0.3%. Besides, the inhibition in test [7] is 1.78%; in test [8], -0.49%; in test [9], 4.32%; in test [10], -1.26%.
Take `CC1=C(C(=O)Nc2ccc3[nH]ncc3c2)C(c2ccc(F)cc2)N=C(c2ccc(C(F)(F)F)nc2)N1` (stereo not given): the inhibition in test [1] was found to be 2.04%; in [2] it was 0.67%; in test [3], 3.6%; in test [4], 0.82%; in test [5] it was 1.17%; in test [6] it was 0.19%. Further, the inhibition in test [7] turned out to be 3.03%; in test [8] it was 1.5%; in test [9] it was 2.24%; in test [10], 0.86%.
With `CN1CCC(n2cnc(-c3ccc(F)cc3)c2-c2ccnc(NCCO)n2)CC1`, the inhibition is 3.86% in test [1]; 1.32% in test [2]; 3.99% in test [3]; -3.49% in test [4]; -5.99% in test [5]; 1.6% in [6]. Also, the inhibition was 6.89% in test [7], 4.1% in test [8], 5.51% in [9] and 4.37% in [10].
Consider `CC1(C)CC(n2cnc(-c3ccc(F)cc3)c2-c2ccnc(N)n2)CC(C)(C)N1`, for which the inhibition was -1.67% in [1]; 0.69% in [2]; -0.31% in test [3]; 0.52% in test [4]; -0.57% in test [5]; -3.33% in test [6]. The inhibition in [7] was -6.27%; in [8], -4.96%; in [9], -4.4%; in [10], -7.58%.
For `CC1=C(C(=O)Nc2ccc3[nH]nc(C)c3c2)C(c2ccc(C(F)(F)F)cc2)CC(=O)N1` (stereo not given), the inhibition in test [1] worked out at 2.9%; in test [2] it was 1.76%; in test [3], 4.44%; in [4], 0.07%; in [5], 0.57%; in [6], 2.48%. Further, the inhibition stood at 2.75% in [7], 1.95% in test [8], 6.02% in test [9] and 3.37% in test [10].
`c1cnn2ncc(-c3ccnc(NCCCN4CCOCC4)n3)c2c1`: the inhibition in test [1] was 6.81%; in [2], 3.65%; in test [3] it was 3.72%; in test [4], -0.02%; in test [5], -0.41%; in test [6], 0.25%. For the same compound, the inhibition in test [7] was 1.83%; in test [8], 2.74%; in test [9] it was 3.47%; in [10], -0.4%.
As for `COc1cccc(Nc2nccc(-c3cnn4ncccc34)n2)c1`, the inhibition in test [1] was 13.8%; in test [2] it was 6.9%; in [3], 35.4%; in test [4], -0.56%; in [5], -1.54%; in test [6], -2.67%. Also, the inhibition in [7] is 3.93%; in test [8], 1.92%; in test [9], 11.2%; in [10] it was -0.58%.
As for `N#Cc1cccc(Nc2ncc(-c3ccccc3)o2)c1`, the inhibition in [1] was 1.79%; in test [2], 0.08%; in test [3], 2.56%; in test [4] it was -2.03%; in test [5] it was -2.55%; in test [6], 0.93%. For the same compound, the inhibition in test [7] came to 2.48%; in [8], 1.04%; in test [9], 2.58%; in test [10], 2.18%.
In the case of `Cc1c2ccc(N(C)c3ccnc(Nc4cccc(S(N)(=O)=O)c4)n3)cc2nn1C`, the inhibition amounted to 4.44% in test [1]; 4.36% in test [2]; 5.37% in [3]; 0.12% in [4]; 0.2% in test [5]; 3.06% in test [6]. Also, the inhibition is 4.57% in test [7], 3.17% in test [8], 7.22% in test [9] and 2.95% in test [10].
Take `O=C(O[C@H]1CN[C@H](C#Cc2cc3ncnc(Nc4ccc5c(ccn5Cc5cc(F)ccc5F)c4)c3s2)C1)N1CCOCC1`: the inhibition is 3.57% in test [1]; 4.06% in [2]; 3.62% in test [3]; 0.33% in [4]; 1.34% in test [5]; -1.01% in test [6]. Moreover, the inhibition was -1.69% in test [7], -0.02% in [8], 6.4% in [9] and -3.56% in test [10].
Take `CS(=O)(=O)Nc1ccc(-c2ccc3c(NC(=O)C4CC4)n[nH]c3c2)cc1`: the inhibition is 3.84% in test [1]; 3.65% in [2]; 3.38% in test [3]; -0.67% in test [4]; -0.43% in test [5]; 1.65% in test [6]. In addition, the inhibition in [7] came out at 1.61%; in test [8], 4.58%; in [9], 7.38%; in test [10], 2.51%.
On to `CCn1c(-c2nonc2N)nc2cncc(C(=O)NCCNC)c21`, for which the inhibition was -0.37% in [1]; 3.51% in test [2]; 6.88% in test [3]; -2.59% in test [4]; 0.71% in [5]; 2.97% in test [6]. Also, the inhibition in test [7] was -0.23%; in test [8] it was 4.63%; in test [9], 5.44%; in test [10] it was 3.2%.

(Values after ChEMBL document CHEMBL1961873, “Compounds: GSK PKIS; Assays: Nanosyn kinase panel” (2012).)
